# AGP1-GFP MLPCN = alters AGP1-GFP fluorescence in TOR pathway yeast screen; S. cerevisiae AGP1-GFP multiplex flow cytometry, 3 h; GFP as percent of DMSO wells; GFP response vs DMSO, % at 10 µM; 320,000 tested, 0.02% active; AID 2066;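 active means GFP response relative to DMSO above a set limit, near screen average plus 3 SD, cut at about 150% in these data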;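 further: median GFP channel fluorescence of the gated AGP1 strain per well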
# RPL19A TOR yeast = alters RPL19A-GFP fluorescence in TOR pathway yeast screen | S. cerevisiae RPL19A-GFP strain, flow cytometry, 3 h; stronger effect = lower value | percent response vs DMSO, % at 10 µM | 330,000 tested, 0.3% active;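 active means percent response vs DMSO below 50%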;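 further: median channel GFP fluorescence of the barcoded RPL19A-GFP strain; ratio of sample median GFP to plate DMSO average so 100% = DMSO; lower means less RPL19A-GFP as with rapamycin TOR inhibition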
# CIT2-GFP yeast = yeast TOR pathway CIT2-GFP modulation; 320,000 tested, 0.065% active; S. cerevisiae CIT2-GFP strain, flow cytometry, 3 h; 100 means same as DMSO wells; GFP response vs DMSO, % at 10 µM; AID 2029;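 active means GFP response relative to DMSO above a set limit, near the screen mean plus 3 SD, cut at about 150% in these data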;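 further: ratio of well median GFP fluorescence to mean of DMSO wells on the plate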
# LAP4-GFP MLPCN = yeast TOR pathway LAP4-GFP modulation. S. cerevisiae LAP4-GFP multiplex, flow cytometry GFP, 3 h; median GFP as percent of DMSO wells. GFP response vs DMSO, % at 10 µM. 320,000 tested, 0.34% active. AID 2023;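 active means GFP response vs DMSO above a set limit, about the screen mean plus 3 SD, cut at about 150% in these data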
# MEP2 TOR yeast = modulators of TOR pathway MEP2-GFP in S. cerevisiae; GFP response vs DMSO, % at 10 µM; S. cerevisiae MEP2-GFP strain, flow cytometry GFP, 3 h; 100% = DMSO control level; 330,000 tested, 0.51% active;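 active means GFP response versus DMSO above a set limit, roughly screen mean plus 3 SD, cut at about 180% in these data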;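 further: median GFP fluorescence of the barcode-gated MEP2-GFP cells per well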
# LAP4-GFP pick2 = yeast LAP4-GFP modulation, second cherry pick | S. cerevisiae LAP4-GFP strain, flow cytometry GFP, 3 h | AID 2621 | 590 tested, 20% active | GFP response vs DMSO, % at 10 µM | shares compounds with LAP4-GFP MLPCN;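 active means GFP signal as percent of the solvent control above about 150%, meaning raised reporter expression, limit read from the data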;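 further: ratio of well median GFP fluorescence to plate DMSO mean so 100% = DMSO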
# MEP2-GFP pick2 = reconfirmed MEP2-GFP TOR pathway modulator in yeast | shares compounds with LAP4-GFP MLPCN | S. cerevisiae MEP2-GFP strain, flow cytometry GFP, 3 h | GFP response vs DMSO, % at 10 µM | 590 tested, 10% active;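 active means GFP signal above 150% of the solvent control wells, that is a rise of more than half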;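 further: median channel GFP fluorescence of all gated yeast cells per well; ratio of median GFP to plate DMSO average so 100% = DMSO level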
# RPL19A GFP CP2 = second confirmation of modulators of TOR reporter RPL19A-GFP in yeast | S. cerevisiae RPL19A-GFP strain, flow cytometry GFP, 3 h; stronger effect = lower value; 100% means same as DMSO wells | GFP response vs DMSO, % at 10 µM | 590 tested, 3% active | shares compounds with LAP4-GFP MLPCN;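 active means under 65% GFP response relative to DMSO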;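 further: median GFP channel fluorescence per well over the all cells gate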
# CIT2 GFP CP2 = yeast CIT2-GFP TOR reporter modulation, second cherry pick; GFP response vs DMSO, % at 10 µM; AID 2624; 590 tested, 8% active; shares compounds with LAP4-GFP MLPCN; S. cerevisiae CIT2-GFP strain, flow cytometry GFP, 3 h; DMSO control wells read 100%;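 active means GFP response vs DMSO above about 150%, limit read from the data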;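 further: median green fluorescence per well over all gated yeast cells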
# AGP1-GFP pick2 = yeast AGP1-GFP TOR reporter modulation, second cherry pick; shares compounds with LAP4-GFP MLPCN; S. cerevisiae AGP1-GFP strain, flow cytometry GFP, 3 h; percent response vs DMSO, % at 10 µM; 590 tested, under 10 active;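 active means over 150 percent of DMSO response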;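 further: median GFP channel fluorescence over all cells without mother daughter split; sample median GFP divided by mean DMSO control so 100% equals DMSO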
# s288c autofluor = counter-screen for compound autofluorescence in yeast s288c cells. shares compounds with LAP4-GFP MLPCN. 610 tested, under 10 active. S. cerevisiae s288c, 520 nm autofluorescence, flow cytometry, 3 h; stronger effect = higher value; zero means same as solvent-only cells. fluorescence change (kMESF span) at 33 µM;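 active means fluorescence span over the dose series, or activity score, above about 33, limit read from the data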
# The depositor's hits bear a star; / = no result shown; [ ] = another dose, or the depositor's remark. Only some compounds are listed: those with a hit (about 0.93% of all), similar ones and a draw of the others.
SMILES,AGP1-GFP MLPCN,RPL19A TOR yeast,CIT2-GFP yeast,LAP4-GFP MLPCN,MEP2 TOR yeast,LAP4-GFP pick2,MEP2-GFP pick2,RPL19A GFP CP2,CIT2 GFP CP2,AGP1-GFP pick2,s288c autofluor
Cc1cc(NC(=O)CSc2nnc(C3CC3)n2N)c([N+](=O)[O-])cc1C,110,100,103,114,93,/,/,/,/,/,/
CCN1C(=O)c2ccccc2S(=O)(=O)c2ccc(C(=O)NCCOC)cc21,93,104,93,88,112,/,/,/,/,/,/
O=C1C2C3C=CC(CO)(O3)C2C(=O)N1c1ccccc1-c1ccccc1 (stereo not given),78,84,77,194*,111,/,/,/,/,/,4.9
CC(C)(C)C1CCC(=NNC(=O)C(=O)NCc2ccco2)CC1 (stereo not given),83,60,84,88,115,96,98,99,105,100,/
CCn1cc(C(=O)Nc2ccc(OC)c(S(=O)(=O)N3CCCCC3)c2)c(=O)c2ccc(C)nc21,113,107,138,158*,175*,96,102,102,97,103,/
O=S(=O)(O)c1cccc2c(N=Nc3ccc(O)c4ncccc34)cccc12,101,103,105,92,105,/,/,/,/,/,/
COC(=O)/C(=C/c1c[nH]c2ccccc12)[N+](=O)[O-],89,85,86,178*,87,/,/,/,/,/,0.1
COc1ccccc1N1C(=O)CC(c2ccccc2)CC1=O,100,99,99,95,98,/,/,/,/,/,/
Cc1cc(C)cc(N(CC(=O)NCCSCc2ccccc2)S(C)(=O)=O)c1,106,99,109,114,114,/,/,/,/,/,/
CCN(CC)C(=O)Cn1cc(C(=O)C(=O)NCCc2ccc(S(N)(=O)=O)cc2)c2ccccc21,109,106,103,109,106,/,/,/,/,/,/
CCCCN(C(=O)C1CC(=O)N(Cc2ccc(C)cc2)C1)c1c(N)n(CC(C)C)c(=O)[nH]c1=O (stereo not given),97,104,102,93,103,/,/,/,/,/,/
CC(=O)Nc1ccc(C(=O)N/N=C/c2cc(Br)cc(Br)c2O)cc1,110,103,109,103,101,/,/,/,/,/,/
CC(=O)/C(C=Nc1noc(C)c1Br)=C(\C)O,102,94,92,111,95,/,/,/,/,/,/
CCOCCCNC(=O)/C(C#N)=C/c1ccc(-c2ccc(S(=O)(=O)N3CCOCC3)cc2)o1,101,101,96,89,98,/,/,/,/,/,/
Cc1c(Br)c(=O)oc2c(Br)c(O)ccc12,75,106,101,94,94,/,/,/,/,/,/
COc1ccc(C(=O)NCC(=O)N2CCCC(C(F)(F)F)C2)cc1OC (stereo not given),103,101,103,107,103,/,/,/,/,/,/
Fc1cccc(Nc2ncnc3c2cnn3-c2ccccc2)c1,93,91,69,157*,99,133,103,87,86,88,0
CCCc1cc(NCCN(C)C)n2c(nc3ccccc32)c1C#N,99,98,91,92,99,/,/,/,/,/,/

# Bioassay records: PubChem BioAssay, NMMLSC
